Results as given in article PMC13494018.

B1: design_487_778f5c6d-c470-43b8-8f82-464af6177e08_421_dldesign_0_cycle1_af2pred (protein)
chain: SDAKLAVEAARSAAIAAIELAKQGAWQGAELARQNMKKAAEKALKLGAADPSVKEEVEKEVNAIVKETDAALAAEKAAR
B2: design_486_d4f32670-1303-4d79-8413-1b14cb3eff50_1885_dldesign_0_cycle1_af2pred (protein)
chain: MEEAGEIVERAEEVYKRAKEAAEENAKRNPEKKEEIKKLYEEAVALIQKSLALASQGALEGNQELLKEAKKKLEEAEKVAKEIEKL
B3: design_487_778f5c6d-c470-43b8-8f82-464af6177e08_100_dldesign_0_cycle1_af2pred (protein)
chain: MDKEQVYETAAKMLEEGAELVKAGEETKPAGLAKAKAAALLVLGVDPEVGEKVLKLVEEAEKADQEKAAKLIEEAAKLVKE
B4: design_486_d4f32670-1303-4d79-8413-1b14cb3eff50_1718_dldesign_0_cycle1_af2pred (protein)
chain: MSAGEIALANTRAVAKQLIAAGKELGTEEEARKKAEEAIAKVEELAKKGPAGAAEAMKITVEMMKELDKVSKAVEEAE
B5: design_487_778f5c6d-c470-43b8-8f82-464af6177e08_89_dldesign_0_cycle1_af2pred (protein)
chain: SEAEKEAEKAEKLVEELRANPKVPLEKAKELAKAIQELAKLDPEKGAEMASKAVAVILEKGKEIPGETINAILTGVSKAHAIINA
B6: design_487_778f5c6d-c470-43b8-8f82-464af6177e08_509_dldesign_0_cycle1_af2pred (protein)
chain: GEAFSKEALEKGKEAAKKAEESTDPEAKTLYIKAASNYYGAAALALSPESAPLAKERAAKGDEYRAKADAL
B7: design_486_d4f32670-1303-4d79-8413-1b14cb3eff50_2004_dldesign_0_cycle1_af2pred (protein)
chain: KKAEILAAGNALVVELLAEAEKAAKAAKAAGDPEAANQALVEAAKGAAKIHALMVKGAPVEELKKEAEAAKKKIKALAE
B8: design_487_778f5c6d-c470-43b8-8f82-464af6177e08_560_dldesign_0_cycle1_af2pred (protein)
chain: GAAKLAQGALNMAKAQLAYLEKALAAGAADPANAAAYKAKAKEALEQLKTFATAATLVDPAAAPEGDAILKEAEAKYKALSAAIAAA
B9: design_486_d4f32670-1303-4d79-8413-1b14cb3eff50_1967_dldesign_0_cycle1_af2pred (protein)
chain: DAEVEKLQAQIRTAGLILMASSSPEKAEEALKRTKEAVELAKKNPEEGLKLAEEIAEEAKKVGTPEQAAVIDSVFK
B10: design_487_778f5c6d-c470-43b8-8f82-464af6177e08_310_dldesign_0_cycle1_af2pred (protein)
chain: AAVLSPEQAGGTFRALATSIRLAAEAGDLDSAEALAAAGLQLAENQPAVAPLVNKAKEEAAKLTPKEAALKLADAFEQAGDALLA
B11: design_486_d4f32670-1303-4d79-8413-1b14cb3eff50_2076_dldesign_0_cycle1_af2pred (protein)
chain: AALVGEAMVLLAEVAAAGPPEVRAKASAAIAALAAGDLETALKLAKEAAELLKKAGKEYEPAAKKAEEAAKLLKEAAAAAA
B12: design_486_d4f32670-1303-4d79-8413-1b14cb3eff50_2359_dldesign_0_cycle1_af2pred (protein)
chain: DAAKEFAENYEKAAEYVSQIYAKDPAAGEEMQKVLTAKTAEASKLAIAGDLAGAAKVMKEALEIAKKKLEEL
B13: design_487_778f5c6d-c470-43b8-8f82-464af6177e08_420_dldesign_0_cycle1_af2pred (protein)
chain: AEEKIKEANRLFQEGARKMVQGLQLAAQGKKEEAEKELTEAIELFTKASKLAKEAGDERLAESAEKAAKEAKAQLAAVKAA
B14: design_487_778f5c6d-c470-43b8-8f82-464af6177e08_256_dldesign_0_cycle1_af2pred (protein)
chain: GEALEKAKEYEKEANEAAAKGKATTPAEGALYFLKAAALYAKAAEEYKKAGDEKNAKEAEAKAKEATANMIALSKQAIAA
B15: design_487_778f5c6d-c470-43b8-8f82-464af6177e08_613_dldesign_0_cycle1_af2pred (protein)
chain: EEAEKERARAIIEKASAKLDALAAEAEERDPALGAQARALRDSLAATAQTYIETGSPTGRAGLNSLAAFLA
B16: design_486_d4f32670-1303-4d79-8413-1b14cb3eff50_2179_dldesign_0_cycle1_af2pred (protein)
chain: AQEANDLLAETLETLREGQAAAKELGDEEARLKLVELANKSMTLASQAVAAGGDQELLDKAKEYHAELKKLAKEVKEKA
B17: design_487_778f5c6d-c470-43b8-8f82-464af6177e08_501_dldesign_0_cycle1_af2pred (protein)
chain: MDRAVEIAVASLKHAVKQAIAAAEKIDPELAKKVEEEGKKKIEEAAASDSATAVEIAIEALKKLSELSKKARA
B18: design_487_778f5c6d-c470-43b8-8f82-464af6177e08_452_dldesign_0_cycle1_af2pred (protein)
chain: EEERIQRIAEQVEELIKTAEEALATGTAAGKQAAKQLALAAATVLSSVDPELGAKVKEVAKTGTAEEAIKAAKEALEEIKKK
B19: design_486_d4f32670-1303-4d79-8413-1b14cb3eff50_2148_dldesign_0_cycle1_af2pred (protein)
chain: GSAAYEFAKEAIERALKAAEELKKLDPEEGKKLIEKVEKLKKELEANKDNAQKAARIAIEALQIEQEAQQKIAALKAA

target: CD276, Q5ZPR3
Sequence (Q5ZPR3 whole entry): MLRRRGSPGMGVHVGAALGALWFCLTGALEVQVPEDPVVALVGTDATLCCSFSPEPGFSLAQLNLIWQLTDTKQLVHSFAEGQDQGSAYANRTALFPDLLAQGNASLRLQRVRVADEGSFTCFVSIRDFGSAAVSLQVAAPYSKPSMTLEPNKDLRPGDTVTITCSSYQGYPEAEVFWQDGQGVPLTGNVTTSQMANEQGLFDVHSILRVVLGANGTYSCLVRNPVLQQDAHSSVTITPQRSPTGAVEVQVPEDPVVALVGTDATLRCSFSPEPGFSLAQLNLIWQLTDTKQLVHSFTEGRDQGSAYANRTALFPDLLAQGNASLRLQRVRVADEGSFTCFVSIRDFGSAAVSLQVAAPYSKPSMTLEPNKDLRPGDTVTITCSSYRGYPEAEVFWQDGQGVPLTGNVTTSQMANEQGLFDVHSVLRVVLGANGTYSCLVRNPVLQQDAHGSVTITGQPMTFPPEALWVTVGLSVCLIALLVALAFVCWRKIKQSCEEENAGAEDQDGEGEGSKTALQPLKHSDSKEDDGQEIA

Binding in a display sort, inactive:
B1 not found
B2 not found
B3 not found
B4 not found
B5 not found
B6 not found
B7 not found
B8 not found
B9 not found
B10 not found
B11 not found
B12 not found
B13 not found
B14 not found
B15 not found
B16 not found
B17 not found
B18 not found
B19 not found
